In PubChem BioAssay (NCI):
About 79,000 compounds went through this panel and 15% of them were active in at least one assay; those are over-represented in the sample as a whole. A number with no mark means an inactive call. Active and inactive are the calls of the source. No stated cut-off is given here; in the data, active means growth inhibition above about 70%; inactive means the rest.

Key:
[1] = NCI Yeast Anticancer Drug Screen. Data for the rad50 strain (AID 155);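 further: 0% = growth of vehicle-only cultures of the same strain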; conditions: S. cerevisiae rad50 strain growth inhibition, stronger effect = higher value
Outline: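 Growth of the mutant yeast was measured after compound exposure and referenced to vehicle-treated cultures.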

[2] = NCI Yeast Anticancer Drug Screen. Data for the mec2-1 strain (AID 157); conditions: S. cerevisiae mec2-1 strain, stronger effect = higher value
Outline: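 mec2-1 yeast strain, carrying an alteration in DNA damage repair or cell cycle control, was exposed to compounds; growth inhibition was measured relative to vehicle-treated controls.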

[3] = NCI Yeast Anticancer Drug Screen. Data for the sgs1 mgt1 strain (AID 161);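 further: 0% = growth of cultures given vehicle only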; conditions: S. cerevisiae sgs1 mgt1 strain, stronger effect = higher value
Outline: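 Growth of a repair-deficient yeast mutant was monitored after compound treatment and expressed as inhibition relative to vehicle-treated cultures.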

[4] = NCI Yeast Anticancer Drug Screen. Data for the cln2 rad14 strain (AID 165);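 further: 0% = growth equal to vehicle treated cultures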; conditions: S. cerevisiae cln2 rad14 strain, stronger effect = higher value
Outline: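 Yeast carrying cln2 and rad14 alterations (cell cycle control and DNA damage repair) were exposed to compounds. Growth inhibition was measured against vehicle-treated controls.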

[5] = NCI Yeast Anticancer Drug Screen. Data for the bub3 strain (AID 167); conditions: S. cerevisiae bub3 mutant strain, stronger effect = higher value
Outline: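 Whole-cell yeast assay. The mutant strain was incubated with compounds, and growth inhibition was determined by comparison with vehicle-treated cells.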

[6] = NCI Yeast Anticancer Drug Screen. Data for the mlh1 rad18 strain (AID 175); conditions: S. cerevisiae mlh1 rad18 strain growth inhibition, stronger effect = higher value
Outline: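 Growth inhibition of the yeast strain was measured after compound exposure and expressed relative to vehicle-treated controls. The strain carries defined defects in DNA damage repair.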

[7] = at 5.0 µM (retest, dose inferred, filed as 0.5)
[8] = at 50.0 µM (retest, dose inferred, filed as 5.0)

SMILES	growth inhibition [1, 7]	growth inhibition [1, 8]	growth inhibition ([1]; at 50.0 µM)	growth inhibition [2, 7]	growth inhibition [2, 8]	growth inhibition ([2]; at 50.0 µM)	growth inhibition [3, 7]	growth inhibition [3, 8]	growth inhibition ([3]; at 50.0 µM)	growth inhibition [4, 7]	growth inhibition [4, 8]	growth inhibition ([4]; at 50.0 µM)	growth inhibition [5, 7]	growth inhibition [5, 8]	growth inhibition ([5]; at 50.0 µM)	growth inhibition [6, 7]	growth inhibition [6, 8]	growth inhibition ([6]; at 50.0 µM)
CCCCCCCCCCCCCCCCCC[S+](C)CC (configuration not stated)	97% (active)	94% (active)	90.2% (active)	99% (active)	98% (active)	92.9% (active)	99% (active)	99% (active)	92.9% (active)	98% (active)	98% (active)	91.6% (active)	99% (active)	98% (active)	91.5% (active)	98% (active)	97% (active)	90.3% (active)
Cc1cccc2c(N)c3ccccc3nc12	12%	57%	87.7% (active)	3%	13%	43.3%	1%	7%	73.7% (active)	6%	15%	45.6%	0%	-9%	45%	6%	24%	67.8%
CC(C)(C)CC(C)(C)c1ccc(OCCOCCSC(=N)N)cc1	5%	99% (active)	46.4%	-3%	100% (active)	47%	23%	99% (active)	40.1%	13%	99% (active)	99.2% (active)	5%	99% (active)	99.5% (active)	24%	98% (active)	97.6% (active)
C=C1C(=O)OC2CC3(C)CCCC(C)C3=CC12 (configuration not stated)	18%	27%	49.5%	10%	56%	46.9%	15%	49%	80% (active)	7%	25%	16.2%	14%	63%	78.8% (active)	14%	41%	25%
CCCOS(=O)(=O)c1ccccc1	14%	1%	0.7%	19%	38%	12.3%	-7%	4%	10.1%	38%	35%	-2.2%	23%	42%	-1.4%	11%	32%	14.3%
CSc1nc(C)c(C(=O)CCN2CCN(c3ccccn3)CC2)s1	-3%	99% (active)	86.8% (active)	-3%	100% (active)	78% (active)	-23%	99% (active)	66.2%	-2%	99% (active)	43.4%	-1%	100% (active)	79.5% (active)	-3%	99% (active)	58.6%
Cc1cc2cccnc2c2ncccc12	34%	98% (active)	99% (active)	9%	99% (active)	99.2% (active)	5%	98% (active)	99.1% (active)	-9%	98% (active)	97.5% (active)	21%	99% (active)	99.3% (active)	25%	99% (active)	98.7% (active)
O=[N+]([O-])c1ccc(N2CCN(Cc3ccccc3)CC2)c2c1no[n+]2[O-]	50%	97% (active)	90.1% (active)	18%	98% (active)	93.1% (active)	34%	92% (active)	89.5% (active)	4%	22%	72.5% (active)	11%	78% (active)	90% (active)	39%	97% (active)	88.3% (active)
Oc1cc(Cl)ccc1Cc1ccc(Cl)cc1O	97% (active)	100% (active)	99.8% (active)	99% (active)	100% (active)	99.7% (active)	98% (active)	100% (active)	99.6% (active)	98% (active)	94% (active)	99.5% (active)	99% (active)	100% (active)	99.6% (active)	96% (active)	96% (active)	99.7% (active)
